Compound activity deposited in PubChem by Broad Institute.
This excerpt belongs to a sample that is enriched for hits.
BL2 CD40 inh: inhibitors of CD40-induced NF-kB signaling, primary screen, BL2 cells, luciferase reporter, single point | inhibition, % at 10 µM | CD40L-induced, 4 h | AID 1053188, 2014 | hit rate 0.94% among 83,000;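 active = mean inhibition of at least 50% with a set share of replicates also reaching that level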;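 note: 0% = neutral control wells and 100% = IKK inhibitor VII at 50 µM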
Numbers without * were called inactive; + = active, no number; [ ] = remark or other dose.

SMILES | BL2 CD40 inh
CSc1nsc(SC)c1C(=O)O | 4
COc1ccc2c3c([nH]c2c1)[C@H](CO)N(C(=O)Nc1cccc(F)c1)CC31CCN(S(=O)(=O)c2cccc(C)c2)CC1 | 80*[25 µM]
O=[N+]([O-])c1ccc(Sc2ccccn2)nc1 | -12
CC(C)NC(=O)Nc1cccc2c1O[C@H](CN(C)S(C)(=O)=O)[C@@H](C)CN(C)C2=O | 8
O=C(NC1CCCCC1)[C@H]1[C@H](CO)[C@H]2Cn3c(ccc(-c4ccccc4)c3=O)[C@@H]1N2 | -4
CC(=O)N1[C@@H](CO)[C@H](c2ccc(-c3ccccc3)cc2)[C@@H]1CNC(=O)C1CC1 | 7
CCN1[C@@H]2Cn3c(ccc(C4=CCCCC4)c3=O)[C@H]1[C@@H](C(=O)NCCc1ccncc1)[C@@H]2CO | -10[25 µM]
C[C@@H]1CN([C@@H](C)CO)C(=O)c2cc(NC(=O)CCC(F)(F)F)ccc2O[C@@H](C)CCCCO[C@@H]1CN(C)C(=O)c1ccncc1 | -10[25 µM]
CC(=O)c1ccc(-c2nc3ccccc3n2C)o1 | -65
C/C=C/c1ccc2c(c1)[C@H]1[C@H](CCN1C(=O)COC)[C@@H](CO)N2 | -3
O=C1CSC(c2ccc([N+](=O)[O-])cc2)N1CCN1CCCCC1 (centres undefined) | 12
Oc1cc2c(c(Cl)c1O)CCNC[C@@H]2c1ccccc1 | -5[25 µM]
COc1ccc(NC(=O)O/N=C/c2c(C)nn(C(C)(C)C)c2C)cc1 | 64*
O=C(c1ccncc1)N1C[C@@H]2N[C@H](C1)C2c1ccc(/C=C/c2ccccc2)cc1 (some centres undefined) | 26[25 µM]
COc1cccc(NC(=O)N2[C@@H]3CNC[C@H]2C3c2ccc(-c3ccccc3)cc2)c1 (some centres undefined) | -19
Cc1ccc(-c2cc(C(=O)N(C)CC(=O)Nc3ccccc3Br)c3ccccc3n2)o1 | 55*
C[C@H]1CN([C@@H](C)CO)C(=O)CCCn2cc(nn2)CO[C@H]1CN(C)S(=O)(=O)c1ccc(Oc2ccccc2)nc1 | 5[25 µM]
CSc1nsc(SC)c1C(=O)OCC(F)(F)F | -17
C[C@@H]1CN([C@H](C)CO)C(=O)c2c(c3ccccc3n2C)-c2ccccc2CO[C@@H]1CN(C)Cc1cccc(C(F)(F)F)c1 | 37[25 µM]
CNC(=O)C[C@@H]1CC[C@@H]2[C@@H](COc3ccc(NS(=O)(=O)c4ccc(F)cc4)cc3C(=O)N2C)O1 | -8[25 µM]
COc1ccc(S(=O)(=O)Nc2cccc3c2O[C@@H](CN(C)CC2CCCCC2)[C@H](C)CN([C@H](C)CO)C3=O)cc1 | -3[25 µM]
N#C[C@@H]1[C@H](c2ccc(C#Cc3ccccc3F)cc2)[C@@H](CO)N1C(=O)c1cccnc1 | 78*[25 µM]
C[C@H]1CN([C@@H](C)CO)C(=O)c2cc(-c3cccnc3)cnc2O[C@@H]1CN(C)C(=O)Nc1ccccc1 | 5[25 µM]
COCC(=O)N1[C@H](C#N)[C@H](c2ccc(C#Cc3ccccc3F)cc2)[C@H]1CO | 73*[25 µM]
C[C@@H]1CN([C@H](C)CO)C(=O)c2cc(NS(=O)(=O)c3cn(C)cn3)ccc2O[C@H]1CN(C)S(=O)(=O)c1ccc(F)cc1 | -9[25 µM]
SMILES | BL2 CD40 inh
O=C(Nc1ccc(F)cc1)N1CC(=O)N2[C@H](CO)[C@H](c3ccc(C4=CCCC4)cc3)[C@@H]2C1 | 2[25 µM]
c1ccc(-c2nccc(-c3ccco3)n2)nc1 | -25
O=C(Cc1ccccc1)N1CC[C@@H]2[C@@H](CO)Nc3ccc(-c4cccc(F)c4)cc3[C@@H]21 | -16[25 µM]
CN1C[C@H](O)COC[C@@H]2O[C@H](CC(=O)NC3CCCC3)CC[C@H]21 | 3[25 µM]
O=C(Nc1ccccc1F)N1CCCCN2[C@H](C1)[C@@H](c1ccc(C#Cc3cccnc3)cc1)[C@@H]2CO | 9[25 µM]
c1ccc(CCc2nc(-c3ccccn3)no2)cc1 | -80
Cc1ccc(S(=O)(=O)N(C)C[C@@H]2OCCCC[C@@H](C)Oc3ccc(NS(=O)(=O)c4ccc(F)cc4)cc3C(=O)N([C@@H](C)CO)C[C@@H]2C)cc1 | 10
O=C(O)C1CCCCN1S(=O)(=O)c1ccc2ccccc2c1 (centres undefined) | 4
CC(C)[C@H](C)NC(=O)N(C)C[C@H]1OCc2ccccc2-c2c(n(C)c3ccccc23)C(=O)N([C@H](C)CO)C[C@H]1C | -4
COC(=O)Nc1nc2ccc(Br)cc2s1 | -9
C[C@@H]1CN([C@H](C)CO)C(=O)c2cc(NC(=O)Nc3cccc4ccccc34)ccc2O[C@@H](C)CCCCO[C@H]1CN(C)Cc1ccc(C(F)(F)F)cc1 | 49*[25 µM]
COc1ccc2c3c([nH]c2c1)[C@H](CO)N(C(=O)C1CCOCC1)CC31CCN(S(C)(=O)=O)CC1 | 13[25 µM]
CO[C@@H]1CN(C)C(=O)c2cc(NS(C)(=O)=O)ccc2OC[C@H](C)N(CC2CCOCC2)C[C@H]1C | 1
[O-]C(=C(C(=S)Nc1cccc2ccccc12)[n+]1ccccc1)c1ccc2c(c1)OCCO2 | 55*
Cc1ccccc1OCC(=O)Nc1cccc(C(=O)O)c1 | 91*
COc1ccc(CN2[C@@H]3CN(C(=O)C4CC4)c4ccccc4[C@@H]3[C@@H]2CO)cc1 | 5[25 µM]
C[C@H](CO)N1C[C@H](C)[C@H](CN(C)C(=O)[C@@H](Cc2ccccc2)N(C)C)OCc2ccccc2-c2ccccc2C1=O | -1[25 µM]
Cc1nc(C)c(NC(=O)N2CCc3ccccc32)cc1NC(=O)N1CCc2ccccc21 | 10
CN(C)C(=O)c1ccc(-c2ccc(C3[C@H]4CNC[C@@H]3N4C(=O)NC3CCCC3)cc2)cc1 (some centres undefined) | -9[25 µM]
C[C@@H]1CN([C@H](C)CO)C(=O)Cc2cc(NC(=O)Cn3cnnn3)ccc2O[C@H]1CN(C)Cc1ccc(Oc2ccccc2)cc1 | -9[25 µM]
O=C(Nc1ccccc1)N1C[C@@H]2[C@H](c3ccccc31)[C@H](CO)N2Cc1cocn1 | -27
CCC(=O)Nc1cc(-c2nn(C)c(=O)c3ccccc23)ccc1N1CCCCC1 | 48*
C[C@H](NC(=O)[C@@H]1[C@@H](CO)[C@@H]2Cn3c(cccc3=O)[C@@H]2N1Cc1cccnc1)c1ccccc1 | 1[25 µM]
COc1ccc(C(=O)Nc2nnc(S(=O)(=O)Cc3ccccc3)s2)cc1 | 6
Cc1cccc(-c2ccc([C@@H]3[C@@H](CO)N4CCCCN(S(=O)(=O)c5ccccc5F)C[C@H]34)cc2)c1 | 71*[25 µM]
SMILES | BL2 CD40 inh
COc1ccc2c3c(n(C)c2c1)[C@@H](CO)N(C(=O)c1ccc(F)cc1)CC31CN(C(=O)Nc2ccc(F)cc2)C1 | 0[25 µM]
C[C@H]1CN([C@@H](C)CO)C(=O)c2c(c3ccccc3n2C)-c2ccccc2CO[C@H]1CN(C)Cc1cccc(C(F)(F)F)c1 | 10[25 µM]
N#C[C@@H]1N[C@H](CO)[C@@H]1c1ccc(C#CC2CCCC2)cc1 | -10
O=C(O)c1ccc2c3c(cccc13)C(=O)N(c1cccc3ccccc13)C2=O | 1
Cc1[nH]c2ccccc2c1C(c1ccncc1)N1CCN(c2ccccn2)CC1 (centres undefined) | -3
Cc1cc(C(=O)N2CCN(c3ncccn3)CC2)c(C)o1 | -6
N#C[C@H]1N[C@H](CO)[C@H]1c1ccc(C#Cc2ccc(F)cc2)cc1 | 4[25 µM]
COc1ccc(NC(=O)Nc2ccc3c(c2)C(=O)N([C@@H](C)CO)C[C@@H](C)[C@@H](CN(C)Cc2ccc(C(F)(F)F)cc2)OCCCC[C@H](C)O3)cc1 | -1
C[C@H](CO)N1C[C@H](C)[C@@H](CN(C)C(=O)Nc2ccc(N3CCCCC3)cc2)OCc2cn(nn2)CCCC1=O | -15[25 µM]
CCCNC(=O)C[C@@H]1CC[C@H]2[C@H](COc3ccc(NC(=O)NCCC)cc3C(=O)N2C)O1 | 4
Cc1noc(C)c1S(=O)(=O)Nc1ccc2c(c1)CC(=O)N([C@@H](C)CO)C[C@@H](C)[C@@H](CN(C)Cc1ccccc1)O2 | 8
CCS(=O)(=O)Nc1ccc2c(c1)C(=O)N(C)[C@@H]1CC[C@@H](CC(=O)NCc3ccccc3F)O[C@@H]1CO2 | -5[25 µM]
Cn1ccc2cc3c(cc21)CCN3C(=O)Nc1cccnc1 | +[25 µM]
CCNC(=O)[C@H]1[C@H](CO)[C@H]2Cn3c(ccc(C4=CCCCC4)c3=O)[C@@H]1N2CC | 2[25 µM]
CC(C)n1cnc2c(NCc3ccccc3O)nc(NCCCO)nc21 | -2[25 µM]
COc1ccc(NC(=O)Nc2ccc3c(c2)[C@@H]2C[C@@H](CC(=O)N4CCN(C)CC4)O[C@H](CO)[C@@H]2O3)cc1 | -1[25 µM]
O=C(CC(F)(F)F)N1C[C@H]2[C@@H](c3ccccc31)[C@H](CO)N2C(=O)C1CCCC1 | 6
CC12CN3CC(C)(CN(C1)C3c1ccc3c(c1)OCO3)C2=O (centres undefined) | 36*
